According to PubChem BioAssay (Tox21):
The source made the active and inactive calls. Where a call stands in place of a potency, no number is given. The call rests on the fitted dose curve.

molecular target: Acetylcholinesterase (Homo sapiens) (UniProt P22303); experiment: Acetylcholinesterase (AChE) small molecule antagonists: enzyme-based qHTS assay (AID 1347397); settings: Potency: AChE enzyme activity inhibition; outcome: AChE enzyme activity inhibition; series mostly up to 115 µM; further: nearly all actives have a fitted effect of over 55% in size
In short: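 Absorbance-based detection of thiocholine with DTNB served as the read-out. Recombinant human AChE was exposed to compound for 30 min at RT before a 10 min RT incubation with acetylthiocholine.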

Acetylcholinesterase (Homo sapiens), sequence (P22303 whole entry, looked up): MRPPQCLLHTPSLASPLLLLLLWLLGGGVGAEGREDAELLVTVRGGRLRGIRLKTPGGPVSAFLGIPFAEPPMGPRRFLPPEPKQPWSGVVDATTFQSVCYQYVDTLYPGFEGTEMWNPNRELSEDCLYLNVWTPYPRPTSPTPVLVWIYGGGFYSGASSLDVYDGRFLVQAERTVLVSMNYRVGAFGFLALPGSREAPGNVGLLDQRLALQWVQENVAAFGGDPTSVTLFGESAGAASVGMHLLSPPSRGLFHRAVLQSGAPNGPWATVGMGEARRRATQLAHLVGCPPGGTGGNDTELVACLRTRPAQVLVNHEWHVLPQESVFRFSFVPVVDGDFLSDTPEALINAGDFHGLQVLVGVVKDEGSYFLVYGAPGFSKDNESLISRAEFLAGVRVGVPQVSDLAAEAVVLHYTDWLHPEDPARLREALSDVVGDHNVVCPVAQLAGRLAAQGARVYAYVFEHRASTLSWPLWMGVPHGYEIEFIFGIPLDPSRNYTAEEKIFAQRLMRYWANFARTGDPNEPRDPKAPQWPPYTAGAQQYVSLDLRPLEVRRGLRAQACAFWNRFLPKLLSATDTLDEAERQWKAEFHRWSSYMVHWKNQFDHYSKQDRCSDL

Compound | Potency
CCCCCCCC/C=C/CCCOC(C)=O | inactive
C=CC1CC2C=CC1C2 (stereo not given) | inactive
O=C(Cl)c1cccc([N+](=O)[O-])c1 | inactive
N=C(N=C(N)N)N1CCOCC1 | inactive
Cc1occc1C(=O)Nc1ccc(C(=O)N2CCC(F)(F)/C(=C\C(=O)N3CCC(N4CCCCC4)CC3)c3ccccc32)cc1 | inactive
CC(C)=CCC/C(C)=C\C#N | inactive
O=C(Cn1ccnc1[N+](=O)[O-])NCCO | inactive
C[C@H](CCC(=O)O)[C@H]1CC[C@H]2[C@@H]3[C@H](O)C[C@@H]4C[C@H](O)CC[C@]4(C)[C@H]3C[C@H](O)[C@]12C | inactive
C=CS(=O)(=O)O | inactive
Clc1ccnc(Cl)n1 | inactive
O=C(O)c1c2ccccc2cc2ccccc12 | inactive
CN(C)CCN(C)CCO | inactive
Nc1c(Br)cc([N+](=O)[O-])cc1Br | inactive
COc1ccnc(CS(=O)c2nc3ccc(OC(F)F)cc3[nH]2)c1OC (stereo not given) | inactive
CO[Si](OC)(c1ccccc1)c1ccccc1 | inactive
CCCCOCCOC(=O)c1cccnc1 | inactive
COc1ncnc(NS(=O)(=O)c2ccc(N)cc2)c1OC | inactive
COC(=O)CC#N | inactive
CCCC(=O)OCc1ccccc1 | inactive
C=C(C)C(=O)OCCCCCCCCCCOC(=O)C(=C)C | inactive

Compound | Potency
Cc1cn[nH]c1 | inactive
CC(C)CCOCc1ccccc1 | inactive
CCOC(=O)c1cnc2c(cnn2CC)c1NN=C(C)C | inactive
CCOC(=S)SSC(=S)OCC | inactive
CCCCCCCCCC[N+](C)(C)[O-] | inactive
CN1[C@@H]2CC[C@H]1CC(NC(=O)n1c(=O)[nH]c3ccccc31)C2 (stereo not given in full) | inactive
COc1ccc(-c2cc(=S)ss2)cc1 | inactive
CCCCCCCCCC(=O)N(C)C | inactive
[Ca+2] | inactive
O=C1CC[C@@H](C(=O)O)N1 | inactive
CCCCCCCCCI | inactive
C=C1C[C@@]23CC[C@H]4[C@@](C)(CCC[C@@]4(C)C(=O)O[C@@H]4O[C@H](CO)[C@@H](O)[C@H](O)[C@H]4O)[C@@H]2CC[C@]1(O[C@@H]1O[C@H](CO)[C@@H](O)[C@H](O[C@@H]2O[C@H](CO)[C@@H](O)[C@H](O)[C@H]2O)[C@H]1O[C@@H]1O[C@H](CO)[C@@H](O)[C@H](O)[C@H]1O)C3 | inactive
C=Cc1ccc(S(=O)(=O)O)cc1 | inactive
Cc1ccc(C(C)OC(=O)C2(C)CCC(C(=O)O)C2(C)C)cc1 (stereo not given) | inactive
CC(=O)C1CCCCC1=O (stereo not given) | inactive
COc1ccc(OC)c(OC)c1 | inactive
COC(=O)CCSCCC(=O)OC | inactive
CC[C@@]1(O)C(=O)OCc2c1cc1n(c2=O)Cc2c-1nc1ccccc1c2/C=N/OC(C)(C)C | inactive
Cn1cc(C(=O)[C@@H]2CCc3nc[nH]c3C2)c2ccccc21 | inactive
C=C(C)CCCC | inactive
